# Screening results as filed in PubChem.
# ELG1 DNA repair: blocks ELG1-dependent DNA repair in HEK293T cells. HEK293T ELG1-luciferase reporter, luminescence, 16 h; DNA damage induced by 5-fluorouridine. Potency, µM (series often up to 46.1 µM), without a hit: at the highest dose activity change, negative = inhibition, most hits filed as inhibitors. 2.3% of 330,000 active. AID 504467; note: % is set by controls: 0 for no effect and ±100 for the full control effect; nearly all actives have a fitted effect of over 55% in size
#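 DMSO vehicle served as the neutral condition. Each well held 2,000 cells given 5-fluorouridine plus compound; after 16 hr at 37 °C/5% CO2, ONE-Glo was added and luciferase measured 30 min later.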
# IDH1 R132H inh: blocks human mutant IDH1 R132H enzyme; AID 602179; Potency, µM (series often up to 76.6 µM), inactives show top-dose activity change, negative = inhibition, usual class: inhibitors; IDH1-R132H enzyme, NADPH consumption, diaphorase/resazurin fluorescence; O75874; 0.093% of 390,000 active; note: % is set by controls: 0 for no effect and ±100 for the full control effect; nearly all actives have a fitted effect of over 65% in size
# Target sequence (O75874 whole entry R132H, stated change not applied): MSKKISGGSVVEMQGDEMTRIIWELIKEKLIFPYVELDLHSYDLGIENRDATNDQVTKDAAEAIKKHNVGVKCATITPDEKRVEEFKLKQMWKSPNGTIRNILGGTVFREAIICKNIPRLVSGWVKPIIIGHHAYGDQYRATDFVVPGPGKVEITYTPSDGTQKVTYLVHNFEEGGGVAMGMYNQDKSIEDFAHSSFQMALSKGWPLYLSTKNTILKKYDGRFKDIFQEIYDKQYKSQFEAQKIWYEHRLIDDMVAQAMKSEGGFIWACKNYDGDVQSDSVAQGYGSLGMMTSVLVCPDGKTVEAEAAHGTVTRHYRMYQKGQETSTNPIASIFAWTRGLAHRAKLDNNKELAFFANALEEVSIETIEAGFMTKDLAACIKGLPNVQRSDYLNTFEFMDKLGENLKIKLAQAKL
#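 IDH1-R132H (0.5 ug/mL) preincubated 30 min with compound, then NADPH (0.016 mM) and alpha-KG (2 mM) added; 80 min at RT, pH 7.5. Remaining NADPH coupled via diaphorase/resazurin to fluorescence (540/590 nm); concentration-response curves normalized to no-enzyme control.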
# A549 viability: kills or reduces viability of A549 cells in Nrf2 counter-screen; A549 ARE-Fluc cells, CellTiter-Fluor viability, 18-24 h; Potency, µM (highest dose often 46 µM), for inactives: at the top dose activity change, negative = cytotoxicity, usual class: inhibitors; 0.16% of 390,000 active; note: % is set by controls: 0 for no effect and ±100 for the full control effect
#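 A549 ARE-Fluc cells in 5% FBS OPTI-MEM, 5000 cells/well, rested 2 h then exposed to compounds in concentration-response for 18-24 h at 37 °C. Viability by CellTiter-Fluor fluorescence (Ex 405/Em 525) after 30 min; luciferase luminescence (BugLite, 15 min, RT) read afterwards.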
# Nrf2 ARE act: activators of Nrf2 (ARE) signaling; Potency, µM (doses to about 46.1 µM), without a hit: top-dose activation, most hits filed as activators; 0.31% of 410,000 active; AREc32 ARE-luciferase reporter (MCF7-derived line), luminescence, 24 h; AID 624171; note: % of control where 0% means no effect; nearly all actives have a fitted effect of over 65% in size
#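 Luciferase luminescence (Steady-Glo, 30 min at room temperature) served as the read-out of ARE activation in AREc32 cells treated with compounds for 24 hr at 37 deg C.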
# Nrf2 block: Nrf2 pathway inhibition; A549 ARE-Fluc reporter, luciferase luminescence, 18-24 h; Potency, µM (highest dose often 46 µM), for inactives: at the highest dose activity change, negative = inhibition, most hits filed as inhibitors; 2.1% of 360,000 active; AID 504444; note: % is set by controls: 0 for no effect and ±100 for the full control effect; nearly all actives have a fitted effect of over 60% in size
#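 A549 ARE_Fluc cells (5000/well, 5% FBS OPTI-MEM) pre-incubated 2 h, then treated with compounds 18-24 h at 37C/5% CO2 in concentration-response. CellTiter-Fluor viability read first; BugLite luciferase luminescence after 15 min at room temperature gives Nrf2 activity.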
# Starred values were filed as active, the others as inactive; ? = inconclusive; . = not tested or not shown; [ ] = dose if it differs, or a comment. Hits are enriched below; roughly 3.8% of the tested compounds scored in any of these assays. Calls come from the whole dose curve; as a rule, active = well fitted curve in the direction sought with a large enough effect; inconclusive = small, poorly fitted or top-dose-only effect, or another doubt; inactive = no such curve, though single readings can be large; an effect the other way counts as inactive or inconclusive. Potency is the fitted concentration of half-maximal effect.
SMILES,ELG1 DNA repair,IDH1 R132H inh,A549 viability,Nrf2 ARE act,Nrf2 block
O=C(Nc1ccccc1C(=O)Nc1nncs1)c1ccccc1,21µM*,0%,-1%,-1%,-31%
O=C(NC1CCCCC1)N(Cc1nc2ccccc2c(=O)[nH]1)C1CCCCC1,?,0%,7%,14%,16%
COc1cc(C(=O)NCCCN(C)C)ccc1OCC(=O)Nc1cccc(C(F)(F)F)c1,16%,-8%,1%,2%,-4%
CC(=O)N1CCOc2ccc(S(=O)(=O)N3CCC(C(=O)Nc4ccc(C)cc4)CC3)cc21,10%,-5%,1%,-1%,?
O=S(=O)(NCC(c1cccs1)S(=O)(=O)c1ccccc1)c1ccccc1 (stereo not given),.,-9%,9%,27%,.
CCn1nc(C)c(NC(=O)/C=C/c2cnn(C)c2C)c1C,8%,-1%,-18%,0%,-18%
Cc1[nH]c2ccc(C(=O)Nc3ccncc3)cc2c1C,12µM*,21%,-3%,4%,12µM*
O=C(Nc1ccccc1)C1CCN(S(=O)(=O)c2ccc3[nH]c4c(c3c2)CCCCC4)CC1,.,-30%,-25%,-1%,16µM*
Cc1nc(N2CCN(C(=O)c3ccco3)CC2)nc2c1C(=O)CCC2,?,-2%,1%,16%,?
Cn1c(=O)[nH]c(=O)c2c1nc(N1CCCCCC1)n2CCCSc1nc2ccccc2o1,23µM*,-22%,-3%,0%,?
CCOC(=O)[C@H]1[C@H]2COc3ccccc3[C@@H]2N2C(=O)CNC(=O)[C@@]12C,29%,2%,8%,2%,-12%
C=CCn1c(SCC(=O)c2cc(C)n(Cc3cccs3)c2C)nnc1-c1ccncc1,16µM*,4%,-4%,0%,-21%
COC(=O)c1c(-c2ccc(Cl)cc2)noc1N1CCN(c2cccc(OC)c2)CC1,.,1%,-2%,0%,.
Cc1ccc(-c2nc3ccccn3c2C=O)cc1,?,-2%,-3%,20%,?
COc1ccc(-c2cc(NCCc3ccncc3)n3ncnc3n2)cc1,-9%,1%,-13%,2%,-7%
O=C(N/N=C/c1cccnc1)c1ccccc1OCc1ccc(Cl)cc1,23µM*,.,.,.,.
O=C(c1ccc(Cl)c([N+](=O)[O-])c1)N(Cc1ccco1)C1CCS(=O)(=O)C1 (stereo not given),?,-5%,-13%,0%,1%
COCCn1c(SCc2nc3scc(-c4ccc(Cl)cc4)c3c(=O)[nH]2)nnc1-c1cccc(C)c1,23µM*,-3%,-6%,0%,?
COc1ccc(Nc2ncnc3scc(-c4ccc(OC)cc4)c23)cc1,12µM*,3%,-6%,2%,10%
CCCCC(=O)OCC(=O)c1[nH]c(C)c(C(=O)OCC)c1C,?,4%,12%,0%,.
Cc1cccc(-c2cc(C(=O)NCc3ccccn3)c3ccccc3n2)c1,16µM*,1%,-2%,5%,21%
NS(=O)(=O)c1cccc(NC(=O)c2cc3ccccc3o2)c1,?,15%,-4%,0%,3%
Cc1ccc(NC(=O)C2CCN(S(=O)(=O)c3ccccc3)CC2)cc1,-23%,19%,-10%,0%,15µM*
COc1cccc(N2CCN(c3c4c(nc5ncnn35)CCC4)CC2)c1,-29%,5%,-8%,-1%,13µM*
Cn1c(/C=C/c2ccc(Br)cc2)c([N+](=O)[O-])c(=O)n(C)c1=O,?,0%,?,3%,21µM*
SMILES,ELG1 DNA repair,IDH1 R132H inh,A549 viability,Nrf2 ARE act,Nrf2 block
O=c1cc(C(Cl)(Cl)Cl)oc2c1ccc1ccccc12,15%,-4%,?,13µM*,21µM*
Cc1ccc(C)c(OCCn2cc(C(=O)O)c3ccccc32)c1,15%,33µM*,-8%,0%,-12%
COc1ccc(NC(=O)Nc2ccc(Cc3ccncc3)cc2)c(OC)c1,-16%,2%,-6%,0%,16µM*
CCOc1ccc(Cc2c(Cl)nc(SC)nc2N(C)C)cc1,-23%,2%,15%,0%,13µM*
CCOC(=O)C1=C(C)N(c2ccc(OC)cc2)C(=O)/C1=C\c1cccs1,21µM*,-6%,3%,4%,-9%
O=C1C2CC=CCC2C(=O)N1c1ccc(Cc2ccncc2)cc1 (stereo not given),0%,2%,-16%,-1%,9.2µM*
O=C(NCC1OCCc2ccccc21)c1ccc(NC(=O)c2ccc(Cl)cc2)cc1 (stereo not given),?,-4%,?,8%,21µM*
CC(C)(C)OC(=O)N1CCC(c2nnc(SCc3cccc(Cl)c3)o2)CC1,.,4%,-3%,2%,?
N#Cc1ccsc1NC(=O)COC(=O)C1=NNC(=O)CC1,?,2%,1%,1%,?
CCN(CC)CCNC(=S)Nc1ccc2nc(N3CCCC3)cc(C)c2c1,?,3%,5.8µM*,9%,2%
Cc1cc(-c2nc3cccnc3s2)ccc1NS(=O)(=O)c1ccc2c(c1)OCCO2,?,-5%,6%,13%,?
Cc1ccccc1NC(=S)N/N=C/c1ccc(O)cc1O,?,-4%,-6%,2%,-19%
Cc1c(C(=O)/C=C/c2cccs2)oc2ccc(F)cc12,?,8%,2%,7.9µM*,?
CC(C)C(=O)OCc1cc(=O)n2nc(C3CC3)sc2n1,.,2%,9%,6%,?
CN(C)c1ccc(NC(=O)CCSc2nc(-c3ccco3)cc(C(F)(F)F)n2)cc1,.,2%,-13%,5%,?
COc1ccc(-n2nc(C(=O)NCC(=O)NCCC3=CCCCC3)c3ccccc3c2=O)cc1,16µM*,14%,-19%,2%,?
O=C(Nc1nnc(S(=O)(=O)N2CCCCC2)s1)c1ccc(F)cc1,.,35%,-1%,0%,?
Cc1ccc(C)c(NS(=O)(=O)c2cc(C(=O)N3CCc4ccccc4C3)ccc2Cl)c1,-25%,12%,-18%[1.84 µM],-1%,18µM*
O=[N+]([O-])c1cc(S(=O)(=O)Nc2ccc(Cl)cc2)ccc1N/N=C/c1ccncc1,11%,-4%,-10%,0%,?
O=C(Cn1cnnn1)Nc1cccc(S(=O)(=O)N2CCCCC2)c1,6%,7%,-7%,-1%,-10%
Cc1ccc(NS(=O)(=O)c2ccc3c(c2)N(C)C(=O)CO3)cc1C,.,.,1%,.,?
COc1ccc(Br)cc1/C=C/C(=O)c1ccc(NC(C)=O)cc1,15µM*,-5%,8.2µM*,?,5.2µM*
O=C(Nc1ccccc1C(=O)NCCc1ccccc1)c1ccco1,?,3%,0%,2.8µM*,.
